# Data reported in ChEMBL document CHEMBL1961873, “Compounds: GSK PKIS; Assays: Nanosyn kinase panel” (2012).
# Assays:
# [1] = tested on: Epidermal growth factor receptor (Homo sapiens), P00533 [L858R,T790M]; settings: at 0.1 µM
# [2] = tested on: Epidermal growth factor receptor (Homo sapiens), P00533 [L858R,T790M]; settings: at 1 µM
# [3] = biological target: Ephrin type-A receptor 2 (Homo sapiens) (UniProt P29317); settings: at 0.1 µM
# [4] = biological target: Ephrin type-A receptor 2 (Homo sapiens) (UniProt P29317); settings: at 1 µM
# [5] = biological target: Ephrin type-A receptor 3 (Homo sapiens) (UniProt P29320); settings: at 0.1 µM
# [6] = biological target: Ephrin type-A receptor 3 (Homo sapiens) (UniProt P29320); settings: at 1 µM
# [7] = biological target: Ephrin type-A receptor 4 (Homo sapiens) (UniProt P54764); settings: at 0.1 µM
# [8] = biological target: Ephrin type-A receptor 4 (Homo sapiens) (UniProt P54764); settings: at 1 µM
# [9] = biological target: Ephrin type-B receptor 2 (Homo sapiens) (UniProt P29323); settings: at 0.1 µM
# Sequence of Ephrin type-B receptor 2 (Homo sapiens) (P29323 whole entry): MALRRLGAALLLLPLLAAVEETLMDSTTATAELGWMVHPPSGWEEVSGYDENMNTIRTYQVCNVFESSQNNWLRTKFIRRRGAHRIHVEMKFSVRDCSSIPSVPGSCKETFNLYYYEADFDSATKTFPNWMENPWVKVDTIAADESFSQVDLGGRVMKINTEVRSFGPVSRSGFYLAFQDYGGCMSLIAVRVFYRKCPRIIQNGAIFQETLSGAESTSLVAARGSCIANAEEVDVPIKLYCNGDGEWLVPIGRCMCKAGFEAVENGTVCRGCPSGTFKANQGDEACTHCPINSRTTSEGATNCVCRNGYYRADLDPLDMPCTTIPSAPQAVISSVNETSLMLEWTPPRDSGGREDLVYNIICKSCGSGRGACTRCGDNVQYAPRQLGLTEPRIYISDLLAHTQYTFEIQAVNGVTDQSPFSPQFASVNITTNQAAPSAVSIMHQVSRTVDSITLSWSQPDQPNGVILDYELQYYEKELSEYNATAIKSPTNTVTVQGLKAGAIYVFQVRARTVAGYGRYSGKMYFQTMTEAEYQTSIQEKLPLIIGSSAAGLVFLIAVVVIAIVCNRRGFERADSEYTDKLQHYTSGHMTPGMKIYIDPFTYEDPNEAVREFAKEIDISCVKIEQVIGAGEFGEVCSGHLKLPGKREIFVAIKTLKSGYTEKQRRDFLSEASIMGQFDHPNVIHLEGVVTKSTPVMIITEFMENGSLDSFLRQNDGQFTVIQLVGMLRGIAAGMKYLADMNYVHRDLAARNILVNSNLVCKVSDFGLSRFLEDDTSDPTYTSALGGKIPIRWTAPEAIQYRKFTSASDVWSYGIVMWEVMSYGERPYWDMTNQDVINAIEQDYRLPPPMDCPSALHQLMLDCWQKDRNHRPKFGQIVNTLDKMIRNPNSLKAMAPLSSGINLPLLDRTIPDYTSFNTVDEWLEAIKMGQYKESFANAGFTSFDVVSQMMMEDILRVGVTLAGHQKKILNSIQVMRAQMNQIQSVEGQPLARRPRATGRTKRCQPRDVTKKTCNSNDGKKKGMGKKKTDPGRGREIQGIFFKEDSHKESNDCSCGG
# [10] = biological target: Ephrin type-B receptor 2 (Homo sapiens) (UniProt P29323); settings: at 1 µM
# [11] = biological target: Ephrin type-B receptor 3 (Homo sapiens) (UniProt P54753); settings: at 0.1 µM
# [12] = biological target: Ephrin type-B receptor 3 (Homo sapiens) (UniProt P54753); settings: at 1 µM
# [13] = biological target: Ephrin type-B receptor 4 (Homo sapiens) (UniProt P54760); settings: at 0.1 µM
# [14] = biological target: Ephrin type-B receptor 4 (Homo sapiens) (UniProt P54760); settings: at 1 µM
# [15] = biological target: Receptor tyrosine-protein kinase erbB-2 (Homo sapiens) (UniProt P04626); settings: at 0.1 µM
# [16] = biological target: Receptor tyrosine-protein kinase erbB-2 (Homo sapiens) (UniProt P04626); settings: at 1 µM
# [17] = biological target: Receptor tyrosine-protein kinase erbB-4 (Homo sapiens) (UniProt Q15303); settings: at 0.1 µM
# Sequence of Receptor tyrosine-protein kinase erbB-4 (Homo sapiens) (Q15303 whole entry): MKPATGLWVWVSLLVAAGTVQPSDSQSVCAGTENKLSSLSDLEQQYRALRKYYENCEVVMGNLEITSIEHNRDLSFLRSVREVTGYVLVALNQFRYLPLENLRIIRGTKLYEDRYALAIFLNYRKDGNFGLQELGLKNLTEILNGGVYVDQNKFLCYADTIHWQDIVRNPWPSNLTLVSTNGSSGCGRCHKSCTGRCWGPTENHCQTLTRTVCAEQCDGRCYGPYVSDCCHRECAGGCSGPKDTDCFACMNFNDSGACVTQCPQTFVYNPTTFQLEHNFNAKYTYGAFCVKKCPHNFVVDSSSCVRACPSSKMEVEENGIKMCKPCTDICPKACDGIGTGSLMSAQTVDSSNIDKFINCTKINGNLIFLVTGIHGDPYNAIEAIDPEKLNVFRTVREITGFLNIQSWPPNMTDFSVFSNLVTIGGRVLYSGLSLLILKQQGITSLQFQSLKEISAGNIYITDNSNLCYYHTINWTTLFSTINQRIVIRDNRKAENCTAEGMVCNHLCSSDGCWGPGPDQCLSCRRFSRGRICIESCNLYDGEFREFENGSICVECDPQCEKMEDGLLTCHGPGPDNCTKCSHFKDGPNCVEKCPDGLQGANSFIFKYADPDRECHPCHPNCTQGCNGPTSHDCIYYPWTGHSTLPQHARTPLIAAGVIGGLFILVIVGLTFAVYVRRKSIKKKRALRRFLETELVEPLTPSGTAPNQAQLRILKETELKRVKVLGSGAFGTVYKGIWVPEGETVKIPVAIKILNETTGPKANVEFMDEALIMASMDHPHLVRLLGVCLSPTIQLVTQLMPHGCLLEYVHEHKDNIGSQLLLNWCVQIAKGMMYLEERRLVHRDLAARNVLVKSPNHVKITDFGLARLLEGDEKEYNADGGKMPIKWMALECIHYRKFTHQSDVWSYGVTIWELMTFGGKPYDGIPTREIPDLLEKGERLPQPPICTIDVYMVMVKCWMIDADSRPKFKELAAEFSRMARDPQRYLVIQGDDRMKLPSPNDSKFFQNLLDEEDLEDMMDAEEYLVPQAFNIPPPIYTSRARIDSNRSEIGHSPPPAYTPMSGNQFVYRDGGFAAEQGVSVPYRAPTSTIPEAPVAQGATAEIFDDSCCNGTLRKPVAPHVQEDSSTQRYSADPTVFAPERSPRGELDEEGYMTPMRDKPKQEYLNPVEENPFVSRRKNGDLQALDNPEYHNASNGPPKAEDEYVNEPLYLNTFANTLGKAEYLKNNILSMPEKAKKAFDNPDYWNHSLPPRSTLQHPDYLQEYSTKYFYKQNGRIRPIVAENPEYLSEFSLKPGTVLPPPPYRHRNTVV
# [18] = biological target: Receptor tyrosine-protein kinase erbB-4 (Homo sapiens) (UniProt Q15303); settings: at 1 µM
# [19] = biological target: Tyrosine-protein kinase Fer (Homo sapiens) (UniProt P16591); settings: at 0.1 µM
# [20] = biological target: Tyrosine-protein kinase Fer (Homo sapiens) (UniProt P16591); settings: at 1 µM
# [21] = biological target: Tyrosine-protein kinase Fes/Fps (Homo sapiens) (UniProt P07332); settings: at 0.1 µM
# [22] = biological target: Tyrosine-protein kinase Fes/Fps (Homo sapiens) (UniProt P07332); settings: at 1 µM
# [23] = biological target: Fibroblast growth factor receptor 1 (Homo sapiens) (UniProt P11362); settings: at 0.1 µM
# [24] = biological target: Fibroblast growth factor receptor 1 (Homo sapiens) (UniProt P11362); settings: at 1 µM
# [25] = biological target: Fibroblast growth factor receptor 2 (Homo sapiens) (UniProt P21802); settings: at 0.1 µM
# Sequence of Fibroblast growth factor receptor 2 (Homo sapiens) (P21802 22-821 limits assumed): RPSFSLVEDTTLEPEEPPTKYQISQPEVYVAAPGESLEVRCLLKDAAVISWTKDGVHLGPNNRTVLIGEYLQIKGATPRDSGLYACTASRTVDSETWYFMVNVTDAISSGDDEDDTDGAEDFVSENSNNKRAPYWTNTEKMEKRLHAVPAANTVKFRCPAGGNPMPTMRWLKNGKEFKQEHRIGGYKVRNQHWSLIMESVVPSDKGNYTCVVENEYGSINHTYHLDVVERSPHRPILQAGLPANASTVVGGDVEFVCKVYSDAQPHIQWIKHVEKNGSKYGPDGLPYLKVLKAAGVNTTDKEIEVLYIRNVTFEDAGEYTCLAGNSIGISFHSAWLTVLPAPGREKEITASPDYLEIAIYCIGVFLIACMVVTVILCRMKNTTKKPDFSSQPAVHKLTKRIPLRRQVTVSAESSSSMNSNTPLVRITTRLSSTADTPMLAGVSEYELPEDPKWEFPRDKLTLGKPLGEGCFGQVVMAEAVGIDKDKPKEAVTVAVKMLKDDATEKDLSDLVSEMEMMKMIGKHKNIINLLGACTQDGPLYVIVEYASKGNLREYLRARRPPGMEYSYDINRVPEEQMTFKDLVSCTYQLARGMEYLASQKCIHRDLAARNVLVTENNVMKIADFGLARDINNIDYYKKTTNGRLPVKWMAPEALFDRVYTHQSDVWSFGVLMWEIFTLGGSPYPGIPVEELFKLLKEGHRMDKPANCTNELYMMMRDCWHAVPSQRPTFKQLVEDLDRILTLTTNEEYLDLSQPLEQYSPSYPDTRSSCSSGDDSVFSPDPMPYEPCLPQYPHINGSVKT
# [26] = biological target: Fibroblast growth factor receptor 2 (Homo sapiens) (UniProt P21802); settings: at 1 µM
# [27] = biological target: Fibroblast growth factor receptor 3 (Homo sapiens) (UniProt P22607); settings: at 0.1 µM
# [28] = biological target: Fibroblast growth factor receptor 3 (Homo sapiens) (UniProt P22607); settings: at 1 µM
# [29] = biological target: Fibroblast growth factor receptor 4 (Homo sapiens) (UniProt P22455); settings: at 0.1 µM
# [30] = biological target: Fibroblast growth factor receptor 4 (Homo sapiens) (UniProt P22455); settings: at 1 µM
# [31] = biological target: Tyrosine-protein kinase Fgr (Homo sapiens) (UniProt P09769); settings: at 0.1 µM
# [32] = biological target: Tyrosine-protein kinase Fgr (Homo sapiens) (UniProt P09769); settings: at 1 µM
# [33] = biological target: Vascular endothelial growth factor receptor 1 (Homo sapiens) (UniProt P17948); settings: at 0.1 µM
# Sequence of Vascular endothelial growth factor receptor 1 (Homo sapiens) (P17948 whole entry): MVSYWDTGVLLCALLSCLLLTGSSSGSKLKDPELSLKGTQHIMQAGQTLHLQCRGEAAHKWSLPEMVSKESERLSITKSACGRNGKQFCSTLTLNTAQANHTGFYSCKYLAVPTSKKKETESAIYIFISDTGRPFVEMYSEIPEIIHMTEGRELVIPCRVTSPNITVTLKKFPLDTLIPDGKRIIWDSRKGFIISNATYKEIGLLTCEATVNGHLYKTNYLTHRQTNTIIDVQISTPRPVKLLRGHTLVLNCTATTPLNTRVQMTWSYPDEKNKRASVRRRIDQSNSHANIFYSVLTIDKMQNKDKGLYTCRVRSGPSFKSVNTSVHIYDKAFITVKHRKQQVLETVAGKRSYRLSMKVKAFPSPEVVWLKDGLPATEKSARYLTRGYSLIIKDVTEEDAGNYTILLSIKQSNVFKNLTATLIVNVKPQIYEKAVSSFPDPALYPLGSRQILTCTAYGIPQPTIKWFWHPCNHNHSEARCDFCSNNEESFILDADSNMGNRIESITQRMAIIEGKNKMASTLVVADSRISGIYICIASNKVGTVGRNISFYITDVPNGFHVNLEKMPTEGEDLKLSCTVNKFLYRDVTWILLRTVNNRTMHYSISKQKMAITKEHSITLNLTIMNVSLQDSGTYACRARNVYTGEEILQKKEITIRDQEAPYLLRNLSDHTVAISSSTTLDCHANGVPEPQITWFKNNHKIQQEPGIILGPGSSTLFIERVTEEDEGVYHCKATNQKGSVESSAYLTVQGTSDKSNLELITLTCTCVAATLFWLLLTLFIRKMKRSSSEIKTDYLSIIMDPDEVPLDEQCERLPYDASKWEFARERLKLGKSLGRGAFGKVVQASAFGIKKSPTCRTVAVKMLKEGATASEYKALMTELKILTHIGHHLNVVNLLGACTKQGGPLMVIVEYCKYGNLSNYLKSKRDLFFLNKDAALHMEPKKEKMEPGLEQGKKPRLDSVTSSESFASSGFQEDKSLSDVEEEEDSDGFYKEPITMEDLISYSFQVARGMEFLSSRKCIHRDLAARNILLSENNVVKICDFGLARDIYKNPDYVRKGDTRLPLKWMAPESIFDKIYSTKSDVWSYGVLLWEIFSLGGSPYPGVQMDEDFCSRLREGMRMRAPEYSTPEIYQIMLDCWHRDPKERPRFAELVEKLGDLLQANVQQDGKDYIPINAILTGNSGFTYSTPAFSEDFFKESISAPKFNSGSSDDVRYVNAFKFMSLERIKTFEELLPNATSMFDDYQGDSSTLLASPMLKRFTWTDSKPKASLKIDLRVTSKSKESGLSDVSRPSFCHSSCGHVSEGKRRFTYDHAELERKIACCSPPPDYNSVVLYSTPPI
# [34] = biological target: Vascular endothelial growth factor receptor 1 (Homo sapiens) (UniProt P17948); settings: at 1 µM
# [35] = biological target: Receptor-type tyrosine-protein kinase FLT3 (Homo sapiens) (UniProt P36888); settings: at 0.1 µM
# [36] = biological target: Receptor-type tyrosine-protein kinase FLT3 (Homo sapiens) (UniProt P36888); settings: at 1 µM
# [37] = tested on: Receptor-type tyrosine-protein kinase FLT3 (Homo sapiens), P36888 [D835Y]; settings: at 0.1 µM
# [38] = biological target: Non-receptor tyrosine-protein kinase TYK2 (Homo sapiens) (UniProt P29597); settings: at 1 µM;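 also: values are mean percent inhibition of TYK2 kinase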
# [39] = biological target: Tyrosine-protein kinase receptor TYRO3 (Homo sapiens) (UniProt Q06418); settings: at 0.1 µM
# [40] = biological target: Tyrosine-protein kinase receptor TYRO3 (Homo sapiens) (UniProt Q06418); settings: at 1 µM
# [41] = biological target: Tyrosine-protein kinase Yes (Homo sapiens) (UniProt P07947); settings: at 0.1 µM
# [42] = biological target: Tyrosine-protein kinase Yes (Homo sapiens) (UniProt P07947); settings: at 1 µM
# [43] = biological target: Tyrosine-protein kinase ZAP-70 (Homo sapiens) (UniProt P43403); settings: at 0.1 µM
# [44] = biological target: Tyrosine-protein kinase ZAP-70 (Homo sapiens) (UniProt P43403); settings: at 1 µM
# [45] = biological target: Serine/threonine-protein kinase B-raf (Homo sapiens) (UniProt P15056); settings: at 0.1 µM
# [46] = biological target: Serine/threonine-protein kinase B-raf (Homo sapiens) (UniProt P15056); settings: at 1 µM
# [47] = tested on: Serine/threonine-protein kinase B-raf (Homo sapiens), P15056 [V600E]; settings: at 0.1 µM
# [48] = tested on: Serine/threonine-protein kinase B-raf (Homo sapiens), P15056 [V600E]; settings: at 1 µM
# [49] = biological target: RAF proto-oncogene serine/threonine-protein kinase (Homo sapiens) (UniProt P04049); settings: at 0.1 µM
# [50] = biological target: RAF proto-oncogene serine/threonine-protein kinase (Homo sapiens) (UniProt P04049); settings: at 1 µM
# [51] = biological target: Interleukin-1 receptor-associated kinase 4 (Homo sapiens) (UniProt Q9NWZ3); settings: at 0.1 µM
# Sequence of Interleukin-1 receptor-associated kinase 4 (Homo sapiens) (Q9NWZ3 whole entry): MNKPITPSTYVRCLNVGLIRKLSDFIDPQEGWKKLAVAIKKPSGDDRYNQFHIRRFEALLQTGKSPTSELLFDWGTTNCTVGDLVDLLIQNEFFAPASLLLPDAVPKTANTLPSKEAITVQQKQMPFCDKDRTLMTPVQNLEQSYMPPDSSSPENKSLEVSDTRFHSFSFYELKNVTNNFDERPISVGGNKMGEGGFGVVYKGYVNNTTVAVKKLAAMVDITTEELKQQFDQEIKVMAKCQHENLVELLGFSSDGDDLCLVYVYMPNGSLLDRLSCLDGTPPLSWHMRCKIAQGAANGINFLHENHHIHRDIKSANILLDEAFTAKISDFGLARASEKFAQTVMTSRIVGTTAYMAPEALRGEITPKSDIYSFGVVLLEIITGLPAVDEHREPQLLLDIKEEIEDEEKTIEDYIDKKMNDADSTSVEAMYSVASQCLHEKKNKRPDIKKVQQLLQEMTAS
# [52] = biological target: Interleukin-1 receptor-associated kinase 4 (Homo sapiens) (UniProt Q9NWZ3); settings: at 1 µM
# [53] = biological target: Leucine-rich repeat serine/threonine-protein kinase 2 (Homo sapiens) (UniProt Q5S007); settings: at 0.1 µM
# [54] = biological target: Leucine-rich repeat serine/threonine-protein kinase 2 (Homo sapiens) (UniProt Q5S007); settings: at 1 µM
# [55] = tested on: Leucine-rich repeat serine/threonine-protein kinase 2 (Homo sapiens), Q5S007 [G2019S]; settings: at 0.1 µM
# [56] = tested on: Leucine-rich repeat serine/threonine-protein kinase 2 (Homo sapiens), Q5S007 [G2019S]; settings: at 1 µM
compound,measurement,setting,value
CNC(=O)Oc1cc(C)c(/C=C/c2cncc(C(=O)NC)c2)c(C)c1,inhibition,[1],-1.98%
same,inhibition,[2],-0.11%
same,inhibition,[3],12%
same,inhibition,[4],49.6%
same,inhibition,[5],7.72%
same,inhibition,[6],17.6%
same,inhibition,[7],17.7%
same,inhibition,[8],61.4%
same,inhibition,[9],12.4%
same,inhibition,[10],52.8%
same,inhibition,[11],5.12%
same,inhibition,[12],6.12%
same,inhibition,[13],9.51%
same,inhibition,[14],49.7%
same,inhibition,[15],0.63%
same,inhibition,[16],-1.51%
same,inhibition,[17],7.57%
same,inhibition,[18],13.2%
same,inhibition,[19],0.78%
same,inhibition,[20],3.53%
same,inhibition,[21],5.18%
same,inhibition,[22],7.85%
same,inhibition,[23],3.22%
same,inhibition,[24],0.63%
same,inhibition,[25],0.21%
same,inhibition,[26],10.2%
same,inhibition,[27],2.97%
same,inhibition,[28],2.24%
same,inhibition,[29],-0.84%
same,inhibition,[30],0.6%
same,inhibition,[31],3.83%
same,inhibition,[32],24.6%
same,inhibition,[33],0.98%
same,inhibition,[34],4.03%
same,inhibition,[35],1.57%
same,inhibition,[36],1.37%
same,inhibition,[37],0.68%
same,inhibition,[38],-0.46%
same,inhibition,[39],1.9%
same,inhibition,[40],5.43%
same,inhibition,[41],4.32%
same,inhibition,[42],23.4%
same,inhibition,[43],2%
same,inhibition,[44],-0.7%
same,inhibition,[45],4.75%
same,inhibition,[46],9.98%
same,inhibition,[47],4.23%
same,inhibition,[48],8.52%
same,inhibition,[49],-2.42%
same,inhibition,[50],1.27%
same,inhibition,[51],-1.38%
same,inhibition,[52],1.67%
same,inhibition,[53],7.04%
same,inhibition,[54],10.5%
same,inhibition,[55],5.2%
same,inhibition,[56],18.7%
